PubChem BioAssay
Unmarked numbers belong to inactive results. Entries that show only a call come without a potency. For some of these results: Potency and affinity values are given separately. Active and inactive are the calls of the source. Unless noted, how the calls were made is not given here.

What was measured:
[1] = antimalarial activity against Dd2 strain (AID 2302;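 active means growth inhibition above 50% at the single 2 µM test dose, taken to imply half-maximal potency below 2 µM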); conditions: P. falciparum Dd2 in RBCs, LDH growth readout, 72 h; at 2 µM; active compounds read high
[2] = biological target: L-lactate dehydrogenase (Plasmodium falciparum (isolate CDC / Honduras)) (UniProt Q27743); experiment: PfLDH activity inhibition – cell lysate, 3D7 strain, counter-screen for P. falciparum growth inhibition project (AID 2304); conditions: P. falciparum 3D7 crude extract, LDH APAD/NBT absorbance; at 2 µM; active compounds read high
L-lactate dehydrogenase (Plasmodium falciparum (isolate CDC / Honduras)), sequence (Q27743 whole entry, looked up): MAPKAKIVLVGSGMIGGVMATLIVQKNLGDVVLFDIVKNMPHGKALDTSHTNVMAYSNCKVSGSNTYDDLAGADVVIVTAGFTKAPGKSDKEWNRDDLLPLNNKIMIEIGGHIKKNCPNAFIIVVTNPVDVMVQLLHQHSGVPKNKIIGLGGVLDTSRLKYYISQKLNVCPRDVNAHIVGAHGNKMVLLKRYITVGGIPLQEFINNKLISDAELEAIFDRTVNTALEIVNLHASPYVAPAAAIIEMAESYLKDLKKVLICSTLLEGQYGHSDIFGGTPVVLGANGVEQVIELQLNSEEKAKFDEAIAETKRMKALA

[3] = inhibition of 3D7 malaria parasite growth – strain 3D7 (AID 2306); conditions: P. falciparum 3D7 erythrocytic growth, LDH absorbance, 72 h; at 2 µM; active compounds read high
[4] = biological target: Calcium-dependent protein kinase 1 (Plasmodium falciparum (isolate 3D7)) (UniProt P62344); experiment: PfCDPK1 kinase inhibitors, biochemical, TCAMS library (AID 1159585; cut-off not given, nearly all actives have IC50 up to about 0.98 µM;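 further: inhibitors leave more ATP so luminescence rises with inhibition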); conditions: recombinant PfCDPK1, Kinase-Glo ATP depletion luminescence
Calcium-dependent protein kinase 1 (Plasmodium falciparum (isolate 3D7)), sequence (P62344 whole entry, looked up): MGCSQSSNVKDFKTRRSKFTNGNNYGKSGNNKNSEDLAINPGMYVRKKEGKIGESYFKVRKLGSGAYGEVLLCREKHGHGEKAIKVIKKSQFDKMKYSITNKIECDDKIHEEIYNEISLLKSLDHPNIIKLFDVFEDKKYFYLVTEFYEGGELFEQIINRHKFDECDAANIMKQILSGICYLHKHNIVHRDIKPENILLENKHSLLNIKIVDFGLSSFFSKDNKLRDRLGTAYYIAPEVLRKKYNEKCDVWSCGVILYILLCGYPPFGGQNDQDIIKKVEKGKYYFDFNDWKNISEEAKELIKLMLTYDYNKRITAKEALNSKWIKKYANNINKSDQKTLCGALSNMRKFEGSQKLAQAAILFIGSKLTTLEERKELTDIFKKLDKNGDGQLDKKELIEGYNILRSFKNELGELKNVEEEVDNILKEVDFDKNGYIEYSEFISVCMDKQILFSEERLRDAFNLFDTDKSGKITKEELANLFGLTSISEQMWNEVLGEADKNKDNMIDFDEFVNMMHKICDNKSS

[5] = biological target: Plasmodium falciparum protein kinase 6 (PK6, PF3D7_1337100) (UniProt Q8IDW1); experiment: PfPK6 kinase inhibitors, biochemical, TCAMS library (AID 1159586); conditions: recombinant PfPK6, Kinase-Glo ATP depletion luminescence
Plasmodium falciparum protein kinase 6 (PK6, PF3D7_1337100), sequence (Q8IDW1 1-305): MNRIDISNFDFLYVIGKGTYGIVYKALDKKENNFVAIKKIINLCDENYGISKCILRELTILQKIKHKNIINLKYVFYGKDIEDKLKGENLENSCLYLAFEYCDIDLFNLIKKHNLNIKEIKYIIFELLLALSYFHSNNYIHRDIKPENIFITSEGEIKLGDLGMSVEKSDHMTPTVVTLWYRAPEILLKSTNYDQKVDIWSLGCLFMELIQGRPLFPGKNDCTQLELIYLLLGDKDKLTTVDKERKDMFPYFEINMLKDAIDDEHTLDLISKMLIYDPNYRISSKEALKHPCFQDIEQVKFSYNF

[6] = biological target: Protein kinase 7 (PK7), Plasmodium falciparum 3D7 (PF3D7_0213400) (UniProt Q7YTF7); experiment: inhibition of Plasmodium PK7 catalytic activity – biochemical, TCAMS antimalarial set, Kinase-Glo luminescence (AID 1159587); conditions: recombinant PfPK7, Kinase-Glo ATP depletion luminescence
Protein kinase 7 (PK7), Plasmodium falciparum 3D7 (PF3D7_0213400), sequence (Q7YTF7 1-343): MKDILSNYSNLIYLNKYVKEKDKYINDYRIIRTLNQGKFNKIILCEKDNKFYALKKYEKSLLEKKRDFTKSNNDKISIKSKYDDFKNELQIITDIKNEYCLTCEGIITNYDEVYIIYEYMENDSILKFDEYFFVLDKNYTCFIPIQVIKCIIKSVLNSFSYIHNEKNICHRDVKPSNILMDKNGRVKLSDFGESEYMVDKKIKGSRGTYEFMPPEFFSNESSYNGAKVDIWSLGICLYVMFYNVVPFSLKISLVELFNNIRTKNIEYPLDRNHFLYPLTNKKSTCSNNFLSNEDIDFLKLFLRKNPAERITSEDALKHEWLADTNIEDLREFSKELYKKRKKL

[7] = biological target: Calcium-dependent protein kinase 4 (Plasmodium falciparum (isolate 3D7)) (UniProt Q8IBS5); experiment: PfCDPK4 kinase inhibitors, biochemical, TCAMS library (AID 1159588; cut-off not given, nearly all actives have IC50 up to about 0.91 µM); conditions: recombinant PfCDPK4, Kinase-Glo ATP depletion luminescence
Calcium-dependent protein kinase 4 (Plasmodium falciparum (isolate 3D7)), sequence (Q8IBS5 whole entry, looked up): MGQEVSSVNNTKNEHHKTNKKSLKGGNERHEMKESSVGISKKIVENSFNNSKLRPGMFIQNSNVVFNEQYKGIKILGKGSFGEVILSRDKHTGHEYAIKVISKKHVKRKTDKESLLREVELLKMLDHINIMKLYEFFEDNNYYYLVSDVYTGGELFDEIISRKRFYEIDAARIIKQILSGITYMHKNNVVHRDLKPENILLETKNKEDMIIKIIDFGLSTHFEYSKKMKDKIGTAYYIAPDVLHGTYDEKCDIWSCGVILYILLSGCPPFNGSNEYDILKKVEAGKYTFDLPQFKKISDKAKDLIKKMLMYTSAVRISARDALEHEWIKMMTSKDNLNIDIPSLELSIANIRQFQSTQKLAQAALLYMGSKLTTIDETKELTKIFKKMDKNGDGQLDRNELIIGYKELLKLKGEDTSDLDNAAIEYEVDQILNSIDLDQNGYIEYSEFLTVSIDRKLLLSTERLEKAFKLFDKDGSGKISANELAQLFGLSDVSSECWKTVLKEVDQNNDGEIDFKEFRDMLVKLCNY

[8] = HepG2 cytotoxicity, primary screen, cytotoxicity control for P. falciparum antimalarial project, cell-based, ATP luminescence (AID 2303;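 active means inhibition above 50%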); conditions: HepG2 viability, 24-48 h, at 10 µM, active compounds read high

| SMILES | growth inhibition [1] | inhibition [2] | growth inhibition [3] | outcome [4] | outcome [5] | outcome [6] | outcome [7] | inhibition [8] |
| --- | --- | --- | --- | --- | --- | --- | --- | --- |
| Cc1cc(=O)c(-c2ccc(S(=O)(=O)c3ccc(Cl)cc3)cc2)c(C)[nH]1 | 80% (active) | 4% | 92% (active) | inactive | inactive | inactive | inactive |  |
| CCOc1ccc(-c2n[nH]c(C(F)(F)F)c2-c2ccccc2OC)c(O)c1 | 12% | -5% | 86% (active) | inactive | inactive | inactive | inactive | 22% |
| CCNc1cc(C(=O)N[C@@H](Cc2ccccc2)[C@H](O)CNCCCc2ccc(OC)cc2)cc(N2CCCC2=O)c1 | 96% (active) | 2% | 99% (active) | inactive | inactive | inactive | inactive | 4% |
| CC(C)c1ccc(N(CC(=O)N/N=C/c2ccc(C(F)(F)F)cc2)S(=O)(=O)c2ccc(C(F)(F)F)cc2)cc1 | 44% | 3% | 91% (active) | inactive | inactive | inactive | inactive | 2% |
| CCOc1cc(Cc2cnc(N)nc2N)cc(Br)c1OC | 3% | 5% | 83% (active) | inactive | inactive | inactive | inactive |  |
| Nc1nc(N)c2c(ccc3c2ccn3Cc2cccc(F)c2)n1 | 99% (active) | -6% | 101% (active) | inactive | inactive | inactive | inactive |  |
| COc1cc(Cc2cnc(N)nc2N)cc(OCCCC#N)c1OC | -1% | -3% | 86% (active) | inactive | inactive | inactive | inactive |  |
| Cc1nc(NCc2ccccc2)cc(Nc2cc(NCc3ccccc3)nc(C)n2)n1 | 32% | 8% | 90% (active) | inactive | inactive | inactive | inactive |  |
| CC(C)C(=O)ONC1=NC(C)(C)N(OCCCOc2cc(Cl)c(Cl)cc2Cl)C(NOC(=O)C(C)C)=N1 | 93% (active) | -9% | 92% (active) | inactive | inactive | inactive | inactive | 64% (active) |
| Fc1ccc2nc(-c3cccc(-c4ccc(CN5CCN(CCN6CCOCC6)CC5)cc4)c3)[nH]c2c1 | 100% (active) | -3% | 101% (active) | inactive | inactive | inactive | inactive | 30% |
| C=CCn1c(=N)n(CC(O)c2ccc(Cl)c(Cl)c2)c2ccccc21 (centres undefined) | 80% (active) | 1% | 91% (active) | inactive | inactive | inactive | inactive | 15% |
| Nc1nc(N)c2c(ccc3nn(Cc4ccccc4)cc32)n1 | 88% (active) | 0% | 97% (active) | inactive | inactive | inactive | inactive |  |
| CCOC(=O)c1ccc(N2CCCCC2)c(NC(=O)C(Cl)(Cl)Cl)c1 | 97% (active) | 1% | 96% (active) | inactive | inactive | inactive | inactive | 11% |
| CCCCSc1ccc(CNCCCCCCNCc2ccc(SCCCC)c3ccccc23)c2ccccc12 | 48% | 0% | 94% (active) | inactive | inactive | inactive | inactive |  |
| Cc1sc2nc(CN3CCCC3)nc(-n3c(NCCO)nc4ccccc43)c2c1C | 11% | -2% | 96% (active) | inactive | inactive | inactive | inactive | 19% |
| Nc1nc(N)c2c(ccc3[nH]c(-c4ccccc4Cl)nc32)n1 | 101% (active) | -1% | 101% (active) | inactive | inactive | inactive | inactive |  |
| CCCCCCCN(Cc1ccc(OC(C)(C)C(=O)OCC)cc1)C(=O)Nc1ccc(Cl)cc1OCC | 89% (active) | 1% | 95% (active) | inactive | inactive | inactive | inactive |  |
| CN(C)S(=O)(=O)n1ccc2c3c(N)nc(N)nc3ccc21 | -3% | -4% | 94% (active) | inactive | inactive | inactive | inactive |  |
| COC(=O)c1c(C#N)c(OC)cc(O)c1CSC[C@H](Nc1nc(-c2ccc([N+](=O)[O-])cc2)cs1)C(=O)NCCN1CCCCC1 | 88% (active) | -2% | 85% (active) | inactive | inactive | inactive | inactive | 5% |
| O=C(Cn1c(CCc2cccc(F)c2F)nc(=O)c2ccccc21)N(CCN1CCCC1)Cc1ccc(-c2ccc(C(F)(F)F)cc2)cc1 | 37% | -1% | 101% (active) | inactive | inactive | inactive | inactive | 63% (active) |
| COc1ccc2ncc(F)c(CCN3CCC(NCc4ccc5c(c4)CCO5)CC3)c2n1 | 30% | 3% | 100% (active) | inactive | inactive | inactive | inactive | 20% |
| CCOc1cc(OCC)c2ccccc2c1CNCCCCCCNCc1c(OCC)cc(OCC)c2ccccc12 | 89% (active) | 2% | 101% (active) | inactive | inactive | inactive | inactive |  |
| Nc1cc(C(F)(F)F)ccc1Cl | -1% | -1% | 97% (active) | inactive | inactive | inactive | inactive | 8% |

| SMILES | growth inhibition [1] | inhibition [2] | growth inhibition [3] | outcome [4] | outcome [5] | outcome [6] | outcome [7] | inhibition [8] |
| --- | --- | --- | --- | --- | --- | --- | --- | --- |
| CN1CCc2cc(NS(=O)(=O)c3ccc(-c4ccc(Cl)cc4)cc3)c(OCCCN3CCCCC3)cc2CC1 | 100% (active) | 0% | 101% (active) | inactive | inactive | inactive | inactive | 91% (active) |
| CCOc1cc2ncnc(Nc3ccc(OCc4ccccc4OC)c(OC)c3)c2cc1OCC | 52% (active) | -5% | 97% (active) | inactive | inactive | inactive | inactive |  |
| O=C(Nc1cccc(Cl)c1)c1cnc(N2CCN(c3ccncc3)CC2)c(Cl)c1 | 97% (active) | 4% | 101% (active) | inactive | inactive | inactive | inactive | 54% (active) |
| CC(C)(C)c1ccc(Cc2cccc3nc(N)nc(N)c23)cc1 | 51% (active) | 4% | 100% (active) | inactive | inactive | inactive | inactive |  |
| CN(C)c1ccc(CN2CCCC(CNC(=O)c3ccc(-c4cccc(C(F)(F)F)c4)s3)C2)cc1 (centres undefined) | 37% | 0% | 89% (active) | inactive | inactive | inactive | inactive | 32% |
| Cc1ccc(Cn2cnc3cc(C(=O)Nc4ccc(-c5cccc(CN(C)C)c5)cc4)ccc3c2=O)o1 | 39% | 4% | 99% (active) | inactive | inactive | inactive | inactive | 22% |
| CCOc1ccccc1C(=O)Nc1cccc(-c2nc3ncccn3c2C)c1 | 88% (active) | -6% | 92% (active) | inactive | inactive | inactive | inactive | 0% |
| CCOc1cc2ncnc(Nc3ccc(OCc4c(Cl)cccc4Cl)c(OC)c3)c2cc1OCC | 12% | 5% | 89% (active) | inactive | inactive | inactive | inactive |  |
| O=C(NCc1cccc2ccccc12)c1ccc(CNC2CCN(Cc3ccccc3)CC2)cc1 | 88% (active) | 5% | 101% (active) | inactive | inactive | inactive | inactive | 15% |
| CC(C)CNc1nc(N)nc2ccc3c(ccn3CC(C)C)c12 | 51% (active) | -7% | 99% (active) | inactive | inactive | inactive | inactive |  |
| NC(N)=NC(=O)Nc1cc(Br)c(Cl)c(C(F)(F)F)c1 | 91% (active) | 0% | 101% (active) | inactive | inactive | inactive | inactive |  |
| O=C(NC1CCN(Cc2ccccc2O)C1)c1ccc(Cl)c(Cl)c1 (centres undefined) | 62% (active) | -1% | 92% (active) | inactive | inactive | inactive | inactive | -9% |
| CCCCC#Cc1cnc2nc(N)[nH]c(=O)c2n1 | 2% | 0% | 89% (active) | inactive | inactive | inactive | inactive |  |
| CC(CO)(CO)NCc1cc2ccc3ccsc3c2c2ccccc12 | 98% (active) | 2% | 96% (active) | inactive | inactive | inactive | inactive |  |
| Nc1ncc(-c2ccc(Br)cc2)c(N)n1 | 0% | 0% | 89% (active) | inactive | inactive | inactive | inactive |  |
| COc1ccc2c(c1CNCCCCCCNCc1c(OC)ccc3c1CCCC3)CCCC2 | 7% | 6% | 94% (active) | inactive | inactive | inactive | inactive |  |
| Cc1[nH]c(C)c(-c2ccc(Oc3cccc(OC(F)(F)F)c3)cc2)c(=O)c1Cl | 97% (active) | -1% | 97% (active) | inactive | inactive | inactive | inactive |  |
| CN(C)C(=S)N=Nc1c(O)[nH]c2ccccc12 | 96% (active) | 2% | 95% (active) | inactive | inactive | inactive | inactive |  |
| Cc1ccccc1OCCCc1c(C)nc(N)nc1N | 1% | -3% | 97% (active) | inactive | inactive | inactive | inactive |  |
| Cc1cc2c3c(N)nc(N)nc3ccc2n1C | -2% | -5% | 95% (active) | inactive | inactive | inactive | inactive |  |
| CCN(CC)CCCC(C)Nc1ccnc2cc(C#N)ccc12 (centres undefined) | 80% (active) | -1% | 100% (active) | inactive | inactive | inactive | inactive |  |
| CC(C)c1ccc(Cn2cc(-c3ccncc3)c3cc(OCc4ccccc4)ccc32)cc1 | 88% (active) | -1% | 99% (active) | inactive | inactive | inactive | inactive |  |
